From PubChem BioAssay (NCI)
About 83,000 compounds went through this panel and 20% of them were active in at least one assay; those are over-represented in the sample as a whole.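 Cells were grown in 96-well plates and exposed to the test compound at a single concentration for 48 hours; results are reported as percent growth, with values below 10 considered active.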 A number with no mark means an inactive call. Activity calls are given as the source filed them.

Assays:
Experiment in all cases: NCI-60 one-dose screen, 48 h (100 = growth as untreated, 0 = no growth, -100 = all killed)
Details in all cases: 10 µM unless noted
SR leukemia = test system: SR leukemia
RPMI-8226 leukemia = test system: RPMI-8226 leukemia
OVCAR-8 ovarian = test system: OVCAR-8 ovarian
OVCAR-5 ovarian = test system: OVCAR-5 ovarian
OVCAR-4 ovarian = test system: OVCAR-4 ovarian
SK-OV-3 ovarian = test system: SK-OV-3 ovarian
IGROV1 ovarian = test system: IGROV1 ovarian
OVCAR-3 ovarian = test system: OVCAR-3 ovarian
HS 578T breast = test system: HS 578T breast
NCI/ADR-RES ovarian = test system: NCI/ADR-RES ovarian
T-47D breast = test system: T-47D breast
BT-549 breast = test system: BT-549 breast
MDA-MB-435 melanoma = test system: MDA-MB-435 melanoma
SW-620 colon = test system: SW-620 colon
MCF7 breast = test system: MCF7 breast
HCT-116 colon = test system: HCT-116 colon
HCC-2998 colon = test system: HCC-2998 colon
KM12 colon = test system: KM12 colon

Row | SMILES | growth (SR leukemia) | growth (RPMI-8226 leukemia) | growth (OVCAR-8 ovarian) | growth (OVCAR-5 ovarian) | growth (OVCAR-4 ovarian) | growth (SK-OV-3 ovarian) | growth (IGROV1 ovarian) | growth (OVCAR-3 ovarian) | growth (HS 578T breast) | growth (NCI/ADR-RES ovarian) | growth (T-47D breast) | growth (BT-549 breast) | growth (MDA-MB-435 melanoma) | growth (SW-620 colon) | growth (MCF7 breast) | growth (HCT-116 colon) | growth (HCC-2998 colon) | growth (KM12 colon)
1 | COCCOc1cc2ncnc(N3CCN(c4cc(S(C)(=O)=O)c(C)cc4Cl)CC3)c2cc1OCCOC | 77% | 76% | 83.2% | 109% | 103% | 105% | 98% | 96.1% | 90.6% | 83.2% | 69.6% | 91.4% | 105% | 110% | 91.9% | 103% | 100% | 93.2%
2 | N#Cc1c(-c2ccccc2)cc(-c2ccccc2)n(CCCC(=O)Nc2ccccc2N)c1=O | 22.4% | 48.9% | 69.1% | 95% | 91.9% | 95.6% | 51.7% | 26.2% | 43.5% | 39.5% | 64.1% | 55.4% | -15.6% (active) | 35% | 36% | 45% | 85.7% | 42.3%
3 | c1ccc([P+](c2ccccc2)(c2ccccc2)c2ccc3c4ccc([P+](c5ccccc5)(c5ccccc5)c5ccccc5)c5cccc(c6cccc2c63)c54)cc1 | 14.7% | -8.35% (active) | 14.2% | 24.3% | 23.6% | -7.17% (active) | 6.28% (active) | 19.3% | 15.8% | 72% | 23.6% | -1.26% (active) | 3.29% (active) | 10% | 16.1% | 8.67% (active) | 17.9% | -9.19% (active)
4 | O=C(Nc1nc2cc(C(=O)N3CCN(C(c4ccccc4)c4ccccc4)CC3)ccc2o1)c1ccc(NC2CCCCC2)c([N+](=O)[O-])c1 | 49.1% | 40.1% | 37.8% | 72.5% | 38.8% | 73.8% | 51.1% | 52.8% | 76% | 35.3% | 44.3% | 83.4% | 64.9% | 44.3% | 50.2% | 40.9% | 62.2% | 51.4%
5 | COc1ccc2[nH]c(C(=O)N3CCN(C(=O)OCc4ccc5c(Cl)cc(Cl)c(O)c5n4)CC3)cc2c1 | 2.29% (active) | -27.9% (active) | -64.1% (active) | -88.7% (active) | -69.5% (active) | 44.7% | -96.4% (active) | -97.3% (active) | -15.1% (active) | -2.44% (active) | -57.5% (active) | -69.3% (active) | -91% (active) | -81.9% (active) | -55.7% (active) | -92.2% (active) | -86.7% (active) | -62.3% (active)
6 | COc1ccc(-c2ccc(-c3ccc(C(=N)N)cc3)s2)cc1Cl | -7.28% (active) | -34.4% (active) | -18.2% (active) | 14.2% | -42% (active) | 93% | -87.5% (active) | -88% (active) | 44.9% | 78% | 42.6% | 93.7% | -65.2% (active) | -71.9% (active) | -65.5% (active) | -52.8% (active) | -37.8% (active) | -73.2% (active)
7 | C[C@@H](CO)[C@@H]1CCC=C2CC[C@]3(C)[C@H](CC[C@@H]4[C@@]5(C)CCCNC(C)(C)[C@@H]5CC[C@]43C)[C@H]21 | -29.9% (active) | -19.8% (active) | 67.2% | 82.9% | 48.8% | 107% | 71.3% | 69.8% | 69.8% | 80.9% | 58.9% | 81.5% | 7.57% (active) | -72.1% (active) | 7.68% (active) | -20.3% (active) | -61.5% (active) | 4.99% (active)
8 | O=C(C[C@]1(O)C(=O)Nc2ccccc21)c1cccc(C(F)(F)F)c1 | 96.7% | 88.7% | 95.1% | 81.4% | 91.3% | 75.8% | 67.6% | 77.9% | 90.3% | 94.7% | 87.9% | 97.6% | 103% | 91.9% | 81.2% | 95.5% | 107% | 87.6%
9 | O=C(Nc1ccc(OS(=O)(=O)c2ccc(F)cc2)cc1)C1CCCCCC1 | 70.2% | 78% | 93.2% | 99.7% | 98.5% | 97.5% | 118% | 96.1% | 82.4% | 82.1% | 81.4% | 80.5% | 97.3% | 88.9% | 92.1% | 84.5% | 78.9% | 70.3%
10 | CNC(=O)c1ccccc1Oc1nc(Nc2cc(OC)c(OC)c(OC)c2)ncc1Br | 42.9% | 73.1% | 72.2% | 71.2% | 49.5% | 70.1% | 46.8% | 66% | 69.2% | 66.8% | 62.2% | 62.7% | 74.5% | 46.7% | 44.5% | 46.5% | 51.6% | 11%
11 | CC1CCc2c(C(=O)Nc3ncc(Cc4cccc([N+](=O)[O-])c4)s3)csc2C1 (stereo not drawn) | 26.7% | 33% | 26.4% | 34.7% | 39.3% | 21.6% | 30.7% | 1.09% (active) | 19.1% | 15.6% | 27.8% | 46.6% | -42% (active) | 23.3% | 17.1% | 19% | 41.2% | 18.2%
12 | CN(c1cc2ncc(=O)[nH]c2cc1NC(N)=NCc1ccc(Cl)cc1)C1CCCCC1 | -22.7% (active) | 8.99% (active) | 70.4% | 73.2% | 72.7% | 84.7% | 61.6% | 82.3% | 64.2% | 115% | 47.6% | 82% | 40.2% | 6.15% (active) | -44.2% (active) | 24.9% | -10.5% (active) | 28.7%
13 | Cc1ccc2c(c1)=C/C(=C\c1cc(-c3ccccc3)oc1O)C(=O)N=2 | 101% | 94.2% | 104% | 97.9% | 105% | 111% | 111% | 96.5% | 106% | 98.4% | 97.7% | 94.3% | 110% | 107% | 89.2% | 93.1% | 115% | 100%
14 | COC(=O)c1nc(-c2ccccc2)oc1S(=O)(=O)Cc1ccccc1 | -11.5% (active) | 84.5% | 90.1% | 102% | 101% | 97.6% | 85.6% | 41.1% | 110% | 97% | 59.9% | 80.1% | 100% | 32.9% | 78.5% | 68.9% | 111% | 96.4%
15 | COc1ccc(/C=C(\C#N)n2nnc3cc(Cl)ccc32)cc1 | 19% | 8.04% (active) | 12.6% | -33.7% (active) | 25.5% | 44.4% | 3.88% (active) | -35.8% (active) | -8.59% (active) | -11.6% (active) | 17.2% | -1.84% (active) | -61.6% (active) | 8.09% (active) | 1.74% (active) | -9.51% (active) | -30.2% (active) | 5.89% (active)
16 | CSc1nnc(-c2cc3c([nH]c4ccccc43)c(-c3cccc(O)c3)n2)n1-c1ccccc1 | 21.7% | 16.2% | 47.1% | 58.7% | 43.7% | 47.4% | 49.9% | -0.418% (active) | 25.1% | 56.6% | 44.9% | 37.6% | -49.9% (active) | 31.3% | 13.2% | 18.3% | 67.3% | 21.6%
